Activity calls are given as the source filed them. The call rests on the fitted dose curve; in most records, active means well fitted activation curve with a large enough effect; inconclusive means small, poorly fitted or top-dose-only effect; inactive means no such curve, though single readings can be large or run the other way.
Assay: Confirmatory qHTS for Identification of Small Molecule Activators of Huntingtin-Antisense Promoter Activity
Conditions: HEK293 HTT-AS promoter firefly luciferase reporter, 24 h; series mostly up to 57.5 µM
Outline: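 Plated reporter HEK293 cells (24 h) received library compounds at up to 57.5 uM final or 50 uM PTC124, incubated 24 h at 37C; firefly luciferase luminescence was then recorded with Dual-Glo reagent.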

Potency, inactive:
Cc1cc(C)cc(NC(=O)C2CCCN2S(=O)(=O)c2ccc3c(c2)CCCC(=O)N3)c1 (stereo unspecified)
COc1cc(OC)c(OC)cc1/C=C/c1nc2cc3ccccc3cc2c(=O)n1-c1ccc(F)c(Cl)c1
CCc1ccc(NS(=O)(=O)c2c(C)nc3sc(CC)nn3c2=O)cc1
COc1ccccc1C(=O)N1c2ccccc2C(C)(c2ccc(Cl)cc2)CC1(C)C (stereo unspecified)
Cc1ccc2nc(CSc3nnc(NC(=O)COc4ccccc4)s3)cc(=O)n2c1
CCOC(=O)c1cc(-c2ccccc2)n(-c2cccc(C(=O)Nc3cccc(F)c3)c2)c1C
CCC1CCCCN1C(=O)CSc1nc(-c2ccc(OC)c(OC)c2)cc(C(F)(F)F)n1 (stereo unspecified)
Cc1ccc(C)c(-n2nnc(C(=O)Nc3ccc(Br)cc3)c2C)c1
COc1ccc(-c2nc(CSCC(=O)NCCc3ccc(OC)c(OC)c3)c(C)o2)cc1
Cc1ccc(-c2cn3nc(N4CCCC(C(=O)Nc5ccc(F)cc5)C4)sc3n2)cc1 (stereo unspecified)
COc1ccc(NC(=O)CN2C(=O)C(C)(C)c3ccccc32)cc1Cl
COc1cccc(N2CCN(C(=O)c3cccc(-n4c(C)nc5cccnc54)c3)CC2)c1
N#Cc1ccccc1S(=O)(=O)N1CCC(Oc2ccc(-n3cnnn3)cc2)CC1
COc1ccc(CNC(=O)c2ccc3c(c2)CCN3S(=O)(=O)c2ccc(C)cc2)cc1
Cc1cccc(N2CCN(C(=O)c3cccc(-n4c(C)nc5cccnc54)c3)CC2)c1C
Cc1cccc(NC(=O)Cc2ccc(-n3c(C)nc4cccnc43)cc2)c1C

Reference: PubChem BioAssay AID1508622 (National Center for Advancing Translational Sciences (NCATS), 2021)
